Rows were chosen to be rich in hits. Some 3.4% of all compounds tested hit in one or more screens of this group.
ADAM10 inh: inhibitors of human ADAM10 | O14672 | 370,000 tested, 0.62% active | recombinant ADAM10, EDANS/DABCYL FRET peptide cleavage, 3 h | inhibition, % at 7 µM;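 active means inhibition above a per-campaign cutoff equal to the mean of compounds falling between control-based bounds plus 3 SD, cut at about 20% in these data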;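 further: 0% = DMSO wells while the 100% control is not disclosed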
HGIII-sPLA2 inh: Blocks human group III sPLA2 activity. inhibition, % at 12.2 µM. QFRET BODIPY PC-A2 liposome hydrolysis, fluorescence. Q9NZ20. 370,000 tested, 0.56% active;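 active means inhibition above mean plus 3 SD of compounds lying within the high and low control bounds, cut at about 19% in these data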;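 further: 0% = median of test compound wells and 100% = no enzyme DMSO wells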
Target sequence (Q9NZ20 whole entry, looked up): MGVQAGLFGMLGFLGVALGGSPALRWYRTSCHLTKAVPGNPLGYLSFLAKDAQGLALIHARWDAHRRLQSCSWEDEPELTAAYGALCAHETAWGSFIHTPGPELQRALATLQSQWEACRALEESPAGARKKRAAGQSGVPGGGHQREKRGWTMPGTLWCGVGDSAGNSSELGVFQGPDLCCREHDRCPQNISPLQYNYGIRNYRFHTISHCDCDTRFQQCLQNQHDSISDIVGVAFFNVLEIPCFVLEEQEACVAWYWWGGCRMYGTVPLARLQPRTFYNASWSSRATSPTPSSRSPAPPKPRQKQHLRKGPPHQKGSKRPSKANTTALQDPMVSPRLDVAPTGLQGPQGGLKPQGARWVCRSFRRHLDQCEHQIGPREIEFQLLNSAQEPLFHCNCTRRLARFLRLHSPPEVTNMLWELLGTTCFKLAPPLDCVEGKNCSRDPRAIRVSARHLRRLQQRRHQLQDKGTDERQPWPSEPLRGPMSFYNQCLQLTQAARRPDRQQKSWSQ
KLK7 zymogen act: proKLK7 (human) activation, primary screen; purified proKLK7, EDANS-DABCYL substrate fluorescence; 100% is mature enzyme control, 0% vehicle; activation, % at 7 µM; 370,000 tested, 0.9% active; P49862;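 active means activation above the mean of all tested compounds plus 3 SD, computed per campaign excluding outliers beyond control limits, cut at about 13% in these data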
Target sequence (P49862 whole entry, looked up): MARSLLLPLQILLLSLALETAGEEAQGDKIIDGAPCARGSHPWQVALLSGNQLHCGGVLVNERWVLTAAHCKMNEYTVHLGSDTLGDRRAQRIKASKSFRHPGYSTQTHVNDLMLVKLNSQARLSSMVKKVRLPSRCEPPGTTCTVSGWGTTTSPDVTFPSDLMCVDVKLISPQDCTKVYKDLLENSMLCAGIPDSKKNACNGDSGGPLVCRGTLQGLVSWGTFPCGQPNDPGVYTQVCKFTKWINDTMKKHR
NRP1-CendR mod: alters CendR peptide binding to human NRP-1; O14786; FAM-RPARPAR peptide binding to NRP-1, fluorescence polarization; inhibition, % at 25 µM; 360,000 tested, 0.85% active;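 active means inhibition or corrected inhibition above about 18%, plus a signal ratio from 0.5 to 1.5, limit read from the data, passing the limit was not always enough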
ADAM17 inh: ADAM17 inhibition, QFRET primary screen; P78536; recombinant ADAM17, EDANS/DABCYL FRET peptide cleavage; inhibition, % at 6.95 µM; 370,000 tested, 0.83% active; AID 720648;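 active means inhibition above the mean of compounds lying between control limits plus 3 SD, set per campaign, cut at about 8.5% in these data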;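 further: 0% = DMSO-only wells as the low control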
proKLK7 act conf: proKLK7 activation, confirmation; 3,200 tested, 68% active; activation, % at 7 µM; purified proKLK7, EDANS-DABCYL substrate fluorescence; scaled: vehicle 0, mature enzyme 100; shares compounds with KLK7 zymogen act;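 active means activation, as change over the incubation, above the mean of all tested compounds plus 3 SD, cut at about 13% in these data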
EDANS interfere: optically interferes with EDANS-DABCYL signal, flagging KLK7 hits; shares compounds with KLK7 zymogen act; EDANS-DABCYL substrate fluorescence interference, no enzyme, 4 h; solvent 0%, active enzyme control 100%; activation, % at 7 µM; 3,200 tested, 80% active;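 active means activation above the all-compound mean plus 3 SD, ignoring values outside control-based bounds, cut at about 4.8% in these data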;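 further: value is the 4 h activation minus the activation read at time zero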
K7 EDANS ctr: optically interferes with EDANS-DABCYL fluorescence, kallikrein-7 activator counter-screen. 250 tested, 20% active. EC50, µM. EDANS-DABCYL peptide fluorescence interference, no enzyme. shares compounds with KLK7 zymogen act;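 active means compounds that raise the fluorescence signal in this interference counterscreen, with EC50 at or below 10 µM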;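 further: intact quenched peptide substrate alone read at 355 nm excitation and 520 nm emission; signal is fluorescence gain from T0 to T4 after four hours at room temperature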
An asterisk follows results filed as active; i = inactive; nt = no result shown.

SMILES | ADAM10 inh | HGIII-sPLA2 inh | KLK7 zymogen act | NRP1-CendR mod | ADAM17 inh | proKLK7 act conf | EDANS interfere | others
CSCC[C@H](NC(=O)COc1cc2c(c3oc(=O)c(C)c(C)c13)CCC(C)(C)O2)C(=O)O | i | 1.6 | 57.1* | 1.7 | i | 67.3* | 72.8*
COc1ccc(-c2cc(C3CCN(c4cc(Cl)nc(N)n4)CC3)[nH]n2)cc1 | 17.4 | -51.2 | 0.9 | 0.3 | 6.6 | nt | nt
Cc1ccc(N2C=Nc3ccc(C)c4nc(C)cc2c34)cc1 | -474.5 | 3.5 | 49.5* | 11.6 | -147.5 | -19.6 | -21.3
COC(=O)[C@]12CCCCC=C1N(Cc1ccc(OC)cc1)C(=O)[C@@H]2CC(=O)NCC1CCCCC1 | 4.3 | -15.5 | 0.5 | nt | -1.1 | nt | nt
O=S(=O)(c1cccs1)N1CCN(c2ccc(Cl)cc2)CC1 | -9.4 | 7.5 | 0.6 | -1.6 | -1.1 | nt | nt
CCCCCCCCNC(=O)C1CSCCS(=O)(=O)N1Cc1ccc(F)cc1 (stereo not given) | -0.6 | 4.5 | 0.0 | nt | 1.2 | nt | nt
Cc1cc(=O)oc2c(CN3CC(C)OC(C)C3)c(O)c(Cl)cc12 (stereo not given) | i | -1.7 | 149.4* | 4.9 | i | 67.2* | 74.4*
COc1cc2cc(C(c3nnnn3C(C)(C)C)N3CCc4ccccc4C3)c(=O)[nH]c2cc1OC (stereo not given) | -391.7 | -0.5 | 24.8* | -16.4 | -134.7 | 4.9 | 1.9
CCCCNC(=O)NCC1CCN(Cc2ccc(OC)cc2)CC1 | 1.0 | 4.3 | 0.6 | nt | 1.2 | nt | nt
CCOc1ccccc1C(=O)N1CCC(Oc2cccnc2)CC1 | -1.8 | -1.5 | -0.1 | nt | -2.5 | nt | nt
CCOc1cc2c(cc1/C=C/C(=O)O)OC(C)C2 (stereo not given) | i | 0.2 | 61.8* | 6.9 | i | 72.4* | 69.2*
CC(C)OCCOc1ccc2oc(-c3ccco3)cc(=O)c2c1 | i | -4.6 | 24.1* | -23.7 | -460.9 | 37.3* | -6.0 | K7 EDANS ctr=>69.5
COc1ccc(-c2cc(=O)c3cccc(CC(=O)O)c3o2)cc1 | i | -4.7 | 79.5* | nt | i | 82.5* | 81.5*
COC(=O)c1cc2c(c3c4cc(C)ccc4n(S(=O)(=O)c4ccc(C)cc4)c13)C(=O)N(C)C2 | -3.8 | 9.4 | -0.1 | nt | -2.5 | nt | nt
O=C(NCCCc1ccccc1)[C@H](CO)NC1(C(=O)NCCc2c[nH]c3ccccc23)CCCCC1 | 0.5 | -82.0 | nt | nt | -3.2 | nt | nt
COc1ccc(NC(=O)COc2ccc(/C=C/c3cc[n+](C)cc3)cc2OC)cc1 | -56.1 | 4.0 | 30.6* | -6.4 | -19.7 | 63.7* | 67.8*
CCOC(=O)C1CCN(c2ncnc3c2[nH]c2cccc(OC)c23)CC1 | i | 0.6 | 19.2* | 11.8 | i | 23.5* | 14.4* | K7 EDANS ctr=i
c1cc(Nc2ncnc3sc4c(c23)CCC4)ccn1 | i | -2.3 | 32.2* | 6.2 | -172.7 | 55.8* | 64.2*
Cc1c(CC(=O)NCC(=O)NCC(=O)N[C@@H](Cc2ccccc2)C(=O)O)c(=O)oc2c(C)c(O)ccc12 | i | 1.6 | 71.9* | -16.7 | i | 61.4* | 73.6*
CCc1cc(=O)oc2c(CN3CCCC3)c(O)c(Cl)cc12 | i | 0.3 | 83.2* | 1.3 | i | 67.8* | 71.3*
N#CC1=C(N)Oc2cc(O)c(Cl)cc2C1c1cccnc1 (stereo not given) | -20.5 | -4.9 | 3.9 | -51.2 | -5.2 | nt | nt
CC1(C)CC(=O)c2cc(OCC(=O)N3CCOCC3)ccc2O1 | i | -0.8 | 44.3* | 2.5 | -334.1 | 71.5* | 80.7*
COc1ccc(-c2cc(C(F)(F)F)c(C#N)c(=O)[nH]2)cc1 | i | -15.3 | 17.3* | -16.5 | i | 40.5* | 43.0*
CCc1cc2c(COC(=O)c3cccc(NS(C)(=O)=O)c3)cc(=O)oc2cc1O | -307.3 | -24.7 | 54.5* | -1.3 | -115.7 | 62.5* | 54.5*
O=C(N[C@@H](Cc1cccnc1)C(=O)N1CCC[C@H]1C(=O)NCCc1ccccc1Cl)C1CCCC1 | -9.5 | -0.6 | 0.9 | nt | -1.4 | nt | nt
SMILES | ADAM10 inh | HGIII-sPLA2 inh | KLK7 zymogen act | NRP1-CendR mod | ADAM17 inh | proKLK7 act conf | EDANS interfere | others
Cc1ccc(C2Nc3ccccc3C(=O)N2Cc2ccco2)cc1 (stereo not given) | i | -4.5 | 13.1* | -10.1 | -318.8 | -21.7 | -19.0
CC(Nc1ccc2c(c1)OCCO2)C(=O)Nc1ccc2c(c1)OCO2 (stereo not given) | -7.0 | 8.6 | 48.9* | 12.1 | -8.8 | 39.4* | 51.8*
FC(F)(F)c1cc(CCN2CCNC[C@@H]2CC2CCCCC2)cc(C(F)(F)F)c1 | -1.5 | 18.0 | 0.0 | 7.5 | 1.0 | nt | nt
CNC(=O)C1CC(=O)N(c2ccc(OCC(=O)N3CCCC3)cc2)C1 (stereo not given) | 2.5 | -0.1 | -0.5 | 7.4 | -1.9 | nt | nt
O=C(CSc1nnc(-c2ccccc2)n1-c1ccc(Cl)cc1)Nc1ccc2cn[nH]c2c1 | 2.8 | 0.6 | 0.5 | nt | 0.0 | nt | nt
OC1c2c(F)cccc2N=C2CCCCN21 (stereo not given) | i | 0.9 | 14.0* | 4.8 | -275.0 | 11.4 | 8.3*
CCCCOc1cccc(C(=O)NCCc2ccccc2-c2ccccc2CCC(=O)NCc2ccccc2)c1 | -4.9 | 8.2 | 0.5 | nt | -1.4 | nt | nt
CC(=O)N1c2ccccc2-c2nc3ccccc3n2C1C (stereo not given) | -9.4 | -4.7 | 0.7 | -1.9 | -2.4 | nt | nt
CCOC(=O)C[C@H]1c2cc(F)ccc2S(=O)(=O)N1C(C)C | 3.6 | 3.2 | 0.6 | 18.3 | -2.5 | nt | nt
CN=C1S/C(=C/c2cc(C)n(-c3cc(C)ccc3OC)c2C)C(=O)N1C | -12.4 | 5.3 | nt | nt | -5.1 | nt | nt
NC(=O)c1ncn2c(=O)n(CCCl)nnc12 | -16.2 | 18.2 | 0.1 | nt | 2.4 | nt | nt
C[C@H]1CN(C(=O)OC(C)(C)C)CCN1c1ccc(N2CCS(=O)(=O)CC2)c(C#N)c1 | -45.9 | 9.6 | 0.9 | nt | -9.3 | nt | nt
Cc1ccc(NC(=O)C2CCN(S(=O)(=O)c3ccc4c(c3)NC(=O)C(C)S4)CC2)cc1C (stereo not given) | 16.2 | -44.3 | 0.0 | -0.3 | 8.3 | nt | nt
Cc1ccccc1NC(=O)CSc1nnc(-c2cc(-c3ccccc3)n[nH]2)n1N | -0.4 | 2.0 | 0.0 | nt | 0.0 | nt | nt
COCCNC(=O)c1cc2c(=O)n3cccc(C)c3nc2n(Cc2ccncc2)c1=N | i | 5.3 | 140.7* | 9.0 | i | 43.7* | 54.2*
Fc1ccc(-c2n[nH]c(=S)n2N=Cc2cccc(OCc3ccccc3)c2)cc1 | 4.8 | -12.1 | -0.4 | nt | 2.0 | nt | nt
CCN(CC)C(=O)CC[C@H]1CC[C@]2(CCCN(S(=O)(=O)C3CCCCC3)C2)O1 | 3.1 | 3.0 | -0.2 | nt | 0.1 | nt | nt
COCc1cc(C)nc(SCC(=O)Nc2nc(C)cs2)c1C#N | -24.4 | -1.0 | 76.0* | 1.7 | -16.5 | 140.2* | 136.2*
Cn1ccnc1CN1CCC[C@]2(CC[C@H](CCC#N)O2)C1 | 1.9 | 2.5 | 0.2 | nt | -0.3 | nt | nt
O=C(NCCCO)c1cc2c(cn1)[nH]c1ccccc12 | -151.7 | 6.5 | 14.4* | -0.6 | -70.3 | 5.4 | 7.6*
